Pol kappa inh = inhibitors of human DNA polymerase kappa | Q9UBT6 | purified Pol kappa, fluorescent DNA synthesis assay, 10 min | Potency, µM (doses to about 107 µM), hits mostly inhibitors | 400,000 compounds, 0.53% hits | AID 588579
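Kinetic fluorescence screen: compound preincubated 15 min RT with 10 nM enzyme; 50 nM substrate (final) initiates; reads at 0/10 min.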
Pol iota inh = inhibitors of human DNA polymerase iota; Pol iota fluorescent replication assay, 10 min; Potency, µM (titrated, usually from 115 µM), hits mostly inhibitors; 390,000 compounds, 1% hits; AID 588590
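Pol iota at 10 nM preincubated 15 min with compounds at room temperature; reaction started with fluorescent substrate, 50 nM final. Fluorescence read kinetically at 0 and 10 min; buffer-only wells as negative control.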
FEN1 inhibitor = human FEN1 inhibition | P39748 | Recombinant FEN1 flap cleavage, fluorescence, 15 min | Potency, µM (top dose mostly 114 µM), most hits filed as inhibitors | 390,000 compounds, 0.35% hits | AID 588795; further: nearly all actives have a fitted effect of over 65% in size
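Read-out was taken twice, immediately and after 15 min, following addition of 50 nM substrate to 10 nM FEN1 that had sat with test compound for 15 min at room temperature. Curves came from a four-parameter Hill model.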
WRN inhibitor = WRN helicase (human) inhibition; WRN helicase unwinding, fluorescent forked duplex, kinetic; Potency, µM (highest dose often 114 µM), usual class: inhibitors; 360,000 compounds, 0.46% hits; AID 651768; further: nearly all actives have a fitted effect of over 55% in size
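Kinetic red-fluorescence monitoring (525/598 nm) tracks WRN helicase activity after 100 nM fluorophore-quencher forked duplex and 2 mM ATP are added to 20 nM enzyme pretreated 15 min at room temperature with compound.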
Pol beta inh = blocks human DNA polymerase beta activity. P06746. Pol beta primer extension/strand displacement, fluorescence kinetic. Potency, µM (titrated, usually from 114 µM), usual class: inhibitors. 340,000 compounds, 1.3% hits. AID 485314
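Values derive from four-parameter Hill fits of normalized kinetic data: reads at 0 and 10 min following addition of 50 nM substrate to 10 nM Pol beta preincubated 15 min with compound.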
Pol eta inh = inhibitors of human DNA polymerase eta. recombinant Pol eta, fluorescent DNA replication assay. Potency, µM (highest dose often 114 µM), actives largely listed as inhibitors. Q9Y253. 390,000 compounds, 1.2% hits
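Fluorescent replication assay: 50 nM final substrate added after a 15 min room-temperature compound preincubation with 10 nM enzyme. Signal taken at 0 min and again at 10 min.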
Numbers stand for hits; 0 = inactive; ? = inconclusive; - = no result given; [ ] = remark or other dose. In the library only some 2.4% were active in any assay of this set; here they are far more common. The call rests on the fitted dose curve; in most records, active means well fitted curve in the direction sought with a large enough effect; inconclusive means small, poorly fitted or top-dose-only effect, or another doubt; inactive means no such curve, though single readings can be large; an effect the other way counts as inactive or inconclusive.

SMILES | Pol kappa inh | Pol iota inh | FEN1 inhibitor | WRN inhibitor | Pol beta inh | Pol eta inh
Cn1c2ccccc2c2c(C(=O)N3CCN(c4cccc(Cl)c4)CC3)cn(C3CCCCC3)c(=O)c21 | 0 | 0 | 0 | - | 0 | 0
COc1ccc(NCc2ccc([N+](=O)[O-])s2)cc1 | 0 | 0 | 0 | 0 | 22µM | 0
Cc1[nH]c2ccccc2c1/C=N/Nc1nncn1N | 0 | 5µM | 0 | 0 | ? | 0
COc1ccc(NC(=O)CCCn2cnc3ccccc3c2=O)c(OC)c1 | 0 | 0 | 0 | 0 | 0 | 0
CCOc1ccccc1NC(=O)N1CCN(Cc2cc(=O)n3nc(-c4ccc(C)cc4)sc3n2)CC1 | 0 | 0 | 0 | - | 0 | 0
Cc1c(C(=O)O)cccc1-c1ccc(/C=N/Nc2ccc(Br)cc2)o1 | 0 | ? | 0 | ? | ? | 22.4µM
Cc1ccc(CNC(=O)c2c[nH]c3ccc(S(=O)(=O)Nc4ccc(C(C)C)cc4)cc3c2=O)cc1 | 0 | ? | 0 | - | 0 | 79µM
O=C(NNC(=O)c1ccccc1Br)c1ccc(Cl)c(Cl)c1 | 0 | 0 | 0 | 0 | 0 | 0
Cc1c2c(c(O)c3c(O)cccc13)C(=O)O[C@H]2C1C(N(C)C)C(O)=C(C(N)=O)C(=O)[C@H]1O (some centres not stated) | 0.47µM | - | - | - | - | -
CN1/C(=C\P(=O)(N(C)C)N(C)C)C(C)(C)c2ccccc21 | 0 | ? | 0 | 50µM | 0 | 0
CC(CCC(C)[n+]1cccc(Br)c1)[n+]1cccc(Br)c1 (configuration not stated) | 0 | ? | 0 | - | - | -
COc1ccc(N2Cc3ccccc3C2=O)cc1 | 0 | 0 | 0 | 0 | 0 | 0
COc1ccc2[nH]c3c4c(ccc3c2c1)C(=O)C=CC4=O | 0 | 32µM | 0 | 0 | 0 | ?
Cc1cn2c(=O)cc(COC(=O)c3ccccc3F)nc2s1 | 0 | 0 | 0 | - | 0 | 0
C=CC(C1=CC(=O)C(OC)=CC1=O)c1ccc(O)cc1 (configuration not stated) | 0 | - | - | - | - | -
COc1ccccc1OC(C)C(=O)Nc1cccc(-c2nc3ccccc3o2)c1 (configuration not stated) | ? | 89.1µM | ? | - | 50.1µM | ?
COc1cccc(Cn2c(=O)c(-c3cccc(F)c3)nc3cncnc32)c1 | 0 | - | - | - | - | -
O=c1c2c(nc3cc(-c4ccccc4Cl)[nH]n13)CCS2 | 0 | 0 | 0 | 0 | 35.5µM | 0
COc1ccccc1N1CSC2=C(C#N)C(c3ccc(SC)cc3)CC(=O)N2C1 (configuration not stated) | ? | ? | ? | 0 | 25.1µM | 44.7µM
Nc1ccc2nc(-c3ccc(-c4nc5ccc(N)cc5[nH]4)cc3)[nH]c2c1 | 50.1µM | ? | ? | 0[11.6 µM] | 0 | 0
CC(=O)N1CCc2c(sc(NC(=O)C3CC3)c2-c2nc3ccccc3s2)C1 | 0 | 0 | ? | 0 | 0 | 25µM
Nc1nc2c(nc(N3CCOCC3)n2COCCO)c(=O)[nH]1 | 0 | 0 | 0 | - | - | -
CSCC[C@H](NC(=O)[C@@H](NC(=O)[C@H](CCC(=O)O)NC(=O)[C@H](CCSC)NC(=O)[C@H](CC(N)=O)NC(=O)[C@H](CCC(=O)O)NC(=O)[C@H](CC(N)=O)NC(=O)[C@H](CO)NC(=O)[C@H](C)N)[C@@H](C)O)C(=O)O | 0 | - | - | - | - | -
COc1ccc(/C=C2\SC(=S)N(CCCC(=O)NNC(=O)c3ccccc3O)C2=O)cc1 | 0 | 0 | 0 | 0 | 0 | 0
CC(NC(=O)/C(C#N)=C/c1ccc([N+](=O)[O-])o1)c1ccccc1 (configuration not stated) | 0 | 20µM | ? | 56.2µM | 39.8µM | 50.1µM
SMILES | Pol kappa inh | Pol iota inh | FEN1 inhibitor | WRN inhibitor | Pol beta inh | Pol eta inh
Cc1cc(=O)n(Cc2ccccc2Cl)c2c1c(C)nn2-c1ccccc1 | 0 | 0 | 0 | - | 0 | 0
COc1ccc(-c2csc(Nc3ccc(S(=O)(=O)Nc4cc(C)on4)cc3)n2)cc1C | 0 | 0 | 0 | 0 | ? | 89µM
COc1ccc(-c2[nH]c(-c3ccccc3)nc2SCC(=O)Nc2ccc3c(c2)OCO3)cc1 | 0 | 0 | 0 | - | 0 | 0
CCc1nc(SCC(=O)Nc2nccs2)c2oc3ccccc3c2n1 | 0 | 31.6µM | 0 | ? | 15.8µM | ?
O=C(CSc1ccc(-c2nc3ccccc3[nH]2)cn1)Nc1ccc(S(=O)(=O)NC2CC2)cc1 | 0 | ? | 0 | 0 | 17.8µM | ?
COc1cc(N)c(Cl)cc1C(=O)OCCCN1CCCCC1 | 0[19.4 µM] | - | - | - | - | -
COc1ccc(S(=O)(=O)N(CC(=O)NCc2ccco2)c2ccccc2OC)cc1 | ? | 50µM | 0 | 0[11.6 µM] | ? | ?
Cc1cc(/C=C(\C#N)C(=O)NCC2CCCO2)c(C)n1-c1ccc(Cl)cc1 (configuration not stated) | 0 | 0 | 0 | 0 | 0 | 0
COc1cc(C)ccc1OCCOc1c(Cl)cc(Cl)cc1Cl | 0 | 0 | 0 | 0 | 0 | ?
Cc1cnc(C=NNC(N)=S)c2cccc(N)c12 | ? | 2.24µM | ? | ? | - | 5.01µM
